Results as given in PubChem BioAssay (EPA / NIEHS).
The source made the active and inactive calls. How the source made its calls: active means hit-call score of the fitted dose curve at least 0.9, where 1 is the maximum; inactive means score below 0.9.

assay: ATG_RORE_CIS: Attagene CIS-FACTORIAL HepG2 Assay for human RAR-related Orphan Receptor Element (RORE) (AID 2282959); settings: HepG2 Attagene cis-factorial RORE reporter, mRNA; actives raise or lower the signal
Summary of the method: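 Readout: fluorescent reporter mRNA by RT-PCR plus capillary electrophoresis, 24 h after dosing transfected HepG2 cells. Endogenous transcription factor activity on a cis promoter element is measured. Gain or loss of signal fitted against DMSO.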

| SMILES | outcome |
| --- | --- |
| CCNc1nc(Cl)nc(NC(C)(C)C#N)n1 | inactive |
| CC(C)[C@H](C(=O)O[C@H](C#N)c1cccc(Oc2ccccc2)c1)c1ccc(Cl)cc1 | inactive |
| CCOP(=S)(OCC)Oc1ccc2c(C)c(Cl)c(=O)oc2c1 | inactive |
| CSc1nc(NC(C)C)nc(NC(C)C)n1 | inactive |
| COP(=O)(OC)SCn1c(=O)oc2cc(Cl)cnc21 | inactive |
| CN(C)NC(=O)CCC(=O)O | inactive |
| Cc1nn(-c2cc(NS(C)(=O)=O)c(Cl)cc2Cl)c(=O)n1C(F)F | inactive |
| CCCCN(CC)c1c([N+](=O)[O-])cc(C(F)(F)F)cc1[N+](=O)[O-] | inactive |
| CCC(=NOC/C=C/Cl)C1=C(O)CC(C2CCOCC2)CC1=O (stereo not drawn) | inactive |
| C[N+]1(C)CCCCC1 | inactive |
| CNC(=O)ON=C(SC)C(=O)N(C)C | inactive |
| COP(=O)(NC(C)=O)SC (stereo not drawn) | inactive |

assay: ATG_Sox_CIS: Attagene CIS-FACTORIAL HepG2 Assay for human SRY-box transcription factor (SOX) (AID 2282960); settings: HepG2 Attagene cis-factorial SOX reporter, mRNA; actives raise or lower the signal
Summary of the method: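 Read-out: fluorescent RT-PCR products of SOX1-linked reporter transcripts resolved by capillary electrophoresis, fitted bidirectionally against DMSO. Transiently transfected HepG2 cells, 24 h after chemical exposure, endogenous transcription factor activity.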

| SMILES | outcome |
| --- | --- |
| CCOP(=O)(SC(C)CC)N1CCSC1=O (stereo not drawn) | inactive |
| CCCCOC(=O)[C@@H](C)Oc1ccc(Oc2ccc(C#N)cc2F)cc1 | inactive |
| CC(=NC#N)N(C)Cc1ccc(Cl)nc1 | inactive |
| CCc1cccc(C)c1N(C(=O)CCl)C(C)COC (stereo not drawn) | inactive |
| COc1cc(OC)nc(Sc2cccc(Cl)c2C(=O)O)n1 | inactive |
| CON=C(C(=O)OC)c1ccccc1CON=C(C)c1cccc(C(F)(F)F)c1 | inactive |
| CC1=NNC(=O)N(/N=C/c2cccnc2)C1 | inactive |
| S=C1NCCN1 | inactive |
| CC(C)=CC1C(C(=O)OCN2C(=O)C3=C(CCCC3)C2=O)C1(C)C (stereo not drawn) | inactive |
| CC(C1CC1)C(O)(Cn1cncn1)c1ccc(Cl)cc1 (stereo not drawn) | inactive |
| C#CC(C)(C)NC(=O)c1cc(Cl)cc(Cl)c1 | inactive |
| CCC(=O)Nc1ccc(Cl)c(Cl)c1 | inactive |
| O=C(O)c1cc(Oc2ccc(C(F)(F)F)cc2Cl)ccc1[N+](=O)[O-] | inactive |
| CCOP(=S)(OCC)SCCSCC | inactive |
| CCc1cnc(C2=NC(C)(C(C)C)C(=O)N2)c(C(=O)O)c1 (stereo not drawn) | inactive |
| CCOP(=S)(Oc1cnc(C(C)(C)C)nc1)OC(C)C (stereo not drawn) | inactive |
| CCOP(=S)(OCC)OC(Cl)C(Cl)(Cl)Cl (stereo not drawn) | inactive |
| CN(C)C(=O)Nc1cccc(C(F)(F)F)c1 | inactive |

| SMILES | outcome |
| --- | --- |
| CNC(=O)ON=C(C)SC | inactive |
| CCCOc1nn(C(=O)NS(=O)(=O)c2ccccc2C(=O)OC)c(=O)n1C | inactive |
| CCOC(=O)COc1cc(-c2nn(C)c(OC(F)F)c2Cl)c(F)cc1Cl | inactive |
| CCOP(=S)(OCC)Oc1ccc([N+](=O)[O-])cc1 | inactive |
| CC[C@H](C)[C@H]1O[C@]2(C=C[C@@H]1C)C[C@@H]1C[C@@H](C/C=C(\C)[C@@H](O[C@H]3C[C@H](OC)[C@@H](O[C@H]4C[C@H](OC)[C@@H](NC)[C@H](C)O4)[C@H](C)O3)[C@@H](C)/C=C/C=C3\CO[C@@H]4[C@H](O)C(C)=C[C@@H](C(=O)O1)[C@]34O)O2 | inactive |
| CN(C)[C@@H]1C(=O)C(C(N)=O)=C(O)[C@@]2(O)C(=O)C3=C(O)c4c(O)cccc4[C@@](C)(O)[C@H]3[C@H](O)[C@@H]12 | inactive |
| CCNc1nc(Cl)nc(NC(C)(C)C#N)n1 | inactive |
| CC(C)[C@H](C(=O)O[C@H](C#N)c1cccc(Oc2ccccc2)c1)c1ccc(Cl)cc1 | inactive |
| CCOP(=S)(OCC)Oc1ccc2c(C)c(Cl)c(=O)oc2c1 | inactive |
| CSc1nc(NC(C)C)nc(NC(C)C)n1 | inactive |
| COP(=O)(OC)SCn1c(=O)oc2cc(Cl)cnc21 | inactive |
| CN(C)NC(=O)CCC(=O)O | inactive |
| Cc1nn(-c2cc(NS(C)(=O)=O)c(Cl)cc2Cl)c(=O)n1C(F)F | inactive |
| CCCCN(CC)c1c([N+](=O)[O-])cc(C(F)(F)F)cc1[N+](=O)[O-] | inactive |
| CCC(=NOC/C=C/Cl)C1=C(O)CC(C2CCOCC2)CC1=O (stereo not drawn) | inactive |
| C[N+]1(C)CCCCC1 | inactive |
| CNC(=O)ON=C(SC)C(=O)N(C)C | inactive |
| COP(=O)(NC(C)=O)SC (stereo not drawn) | inactive |
